# In PubChem BioAssay AID2551 (National Center for Advancing Translational Sciences (NCATS), 2010):
# The whole screen tested about 310,000 compounds, of which about 17,000 (5.5%) were called active. About 11% were inconclusive and are not listed. Only a selection was taken, and actives are over-represented in it overall. A number with no mark means an inactive call. Calls follow the shape of the dose curve; as a rule, active = well fitted inhibition curve with a large enough effect; inconclusive = small, poorly fitted or top-dose-only effect, or effect the other way; inactive = no such curve, though single readings can be large or run the other way.
# Target: Nuclear receptor ROR-gamma (Mus musculus) (UniProt P51450)
# Sequence (P51450 whole entry, looked up): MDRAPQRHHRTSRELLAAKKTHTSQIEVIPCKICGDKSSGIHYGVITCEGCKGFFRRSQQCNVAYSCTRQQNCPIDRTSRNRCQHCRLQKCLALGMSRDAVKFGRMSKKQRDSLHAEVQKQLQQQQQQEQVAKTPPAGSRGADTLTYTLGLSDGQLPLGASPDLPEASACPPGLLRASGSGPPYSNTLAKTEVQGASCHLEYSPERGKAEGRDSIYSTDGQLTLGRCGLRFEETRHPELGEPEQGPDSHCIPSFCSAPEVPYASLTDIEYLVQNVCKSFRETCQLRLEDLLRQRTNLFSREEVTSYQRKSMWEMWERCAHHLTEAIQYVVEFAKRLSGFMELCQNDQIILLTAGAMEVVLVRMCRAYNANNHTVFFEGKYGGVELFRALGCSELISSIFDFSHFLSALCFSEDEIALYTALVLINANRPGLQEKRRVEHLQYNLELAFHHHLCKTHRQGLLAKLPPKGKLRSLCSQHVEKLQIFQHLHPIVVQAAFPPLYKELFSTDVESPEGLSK
# Assay: qHTS for inhibitors of ROR gamma transcriptional activity; also: nearly all actives have a fitted effect of over 60% in size
# Conditions: Drosophila S2 Gal4-RORgamma UAS-luciferase reporter, 20 h; series mostly up to 53.6 µM; activity change, negative = inhibition: at the top concentration
# How it was run: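 Stably transfected Drosophila Schneider cells are the test system, with ROR gamma fused to Gal4 and luciferase under UAS control; luminescence is read after 20 hr of 700 uM copper sulfate induction at ambient temperature.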
# % is scaled to controls: 0 for no effect and ±100 for the full control effect; potency is read from the fitted curve at half-maximal effect.
SMILES,"activity change, negative = inhibition",Potency
C=CCn1c(COc2cccc3cccnc23)nnc1SCC(=O)OC,4.22%,–
Cc1nc(CN(C)C(=O)CC2C(=O)NCCN2Cc2ccc(F)cc2)cs1 (stereo unspecified),-3.13%,–
COc1ccc(-c2nc(CS(=O)CC(=O)NCc3ccccc3)c(C)o2)cc1OC (stereo unspecified),3.74%,–
CCC1(C)Cc2c(sc3nc(SC)[nH]c(=O)c23)CO1 (stereo unspecified),21.3%,–
COc1ccc(-c2cc(C(=O)N3CCN(c4ccc(F)cc4)CC3)no2)cc1,4.47%,–
CCOc1ccc(S(=O)(=O)Nc2nc3cc(OC)ccc3s2)cc1,2.49%,–
Cc1cc2nc(C(F)(F)F)cc(-c3cccs3)n2n1,-17.8%,–
O=C(CCl)NNc1cccc(Cl)n1,30%,–
COc1cc(SC)ccc1C(=O)N(Cc1ccccc1)c1ccccc1,0.287%,–
C[N+](C)(C)CCNC(=O)c1cc[n+](Cc2ccccc2)c(/C=N/O)c1,-11.5%,–
COCC1CCN(C(=O)C2CCC(=O)N(Cc3cccc(C(F)(F)F)c3)C2)CC1 (stereo unspecified),3.4%,–
COc1cc(NC(=S)N2CCCC(C)C2)c(OC)cc1Cl (stereo unspecified),–,12.6 µM (active)
COC(=O)C1=CN(Cc2ccc(OC)cc2)C=C(C(=O)OC)C1c1ccc(O)c(OC)c1,2%,–
COc1ncnc2sc3c(c12)CCCC3,-11.1%,–
Cc1ccccc1N/N=C/c1ccc(N2CCOCC2)cc1,11.6%,–
CSc1cccc(NC(=O)CSc2ccccc2)c1,25.1%,–
Cc1cc(=O)[nH]c(N/N=C/c2ccc3c(c2)OCCO3)n1,-29.2%,–
CC(NCc1nc2ccccc2n1C)C12CC3CC(CC(C3)C1)C2 (stereo unspecified),–,5.01 µM (active)
CN(NS(=O)(=O)c1cccs1)c1ncc(C(F)(F)F)cc1Cl,–,5.62 µM (active)
OCCNc1nc2ccccc2[nH]1,-8.36%,–
CC(C)C(NS(=O)(=O)c1cccs1)C(=O)Nc1nc(C(C)(C)C)cs1 (stereo unspecified),–,11.2 µM (active)
O=C(CN1CCOC1=O)N1CCCC(Nc2ccc(F)c(F)c2)C1 (stereo unspecified),28.4%,–

SMILES,"activity change, negative = inhibition",Potency
O=C(Nc1cc2ccccc2oc1=O)C1CCCCC1,14.7%,–
C=CCNC(=S)N1CCc2[nH]c3ccccc3c2C1,-8.55%,–
Cc1ccc(/C=C2\SC(=S)N(CCC(=O)Nc3ccc(O)cc3)C2=O)cc1,-15.4%,–
C#CCOc1ccccc1/C=C1/C(=O)ON=C1C,4.49%,–
COc1ccc(/C=N/OCc2ccccc2C#N)c(OC)c1,15.5%,–
O=C(CCc1n[nH]c(=O)[nH]c1=O)N/N=C/c1ccc(Br)o1,-0.308%,–
O=C(Cc1ccc([N+](=O)[O-])cc1)Nc1ccc(C(=O)N2CCOCC2)cc1,-21%,–
Cc1cc(=O)oc2cc(OCC(=O)N3CCN(c4ccc(F)cc4)CC3)c(Cl)cc12,-6.12%,–
COc1ccc(-c2cc(C(=O)NCCCN3CCOCC3)no2)cc1,-20.5%,–
CCOCCCN(C)C1CCN(C(=O)c2oc3ccccc3c2NC(=O)Cc2cccc([N+](=O)[O-])c2)CC1,-6.41%,–
COc1ccc(N2CCN(S(=O)(=O)c3ccc4c(c3)N(C(C)=O)CCO4)CC2)cc1,17.5%,–
CCCCCc1ccc(-c2ccc(C(=O)O)cc2)nc1,–,6.31 µM (active)
COc1cccc(CNc2ncc(-c3ccccc3)n2C)c1,-20.9%,–
O=S(=O)(Cc1nnnn1-c1ccc(Br)cc1)c1ccc(F)cc1,34.9%,–
CNC(=O)NC(=O)CSc1nnc(-c2ccc(F)cc2)n1CC1CCCO1 (stereo unspecified),10.2%,–
CC(=O)NCC(=O)NC1CCCc2c1cnn2-c1ccccc1F (stereo unspecified),11.1%,–
CC(=O)Nc1ccc(Oc2ccc3c(c2)C(=O)NC3=O)cc1,20.2%,–
Cc1ccsc1/C=N/Nc1ccc(Cl)nn1,-20.8%,–
Cc1ccc2c(c1)c1ncn(Cc3ccc(F)cc3)c(=O)c1n2C,-40.6%,–
CCCCn1c(=S)[nH]c2ncccc2c1=O,–,2 µM (active)
COc1ccc(-c2csc(N3CCN(Cc4ccc5c(c4)OCO5)CC3)n2)cc1,-0.746%,–
Cc1[nH]c2ccc(S(N)(=O)=O)cc2c1C,-1.39% [at 10 µM],–

SMILES,"activity change, negative = inhibition",Potency
COc1cc(OC)c(OC)cc1CN1CCN(C(=O)c2cccc3ccccc23)CC1,-28.8%,–
O=C(NCCCn1ccnc1)c1ccccc1F,-8.55%,–
COc1cccc(N2CC(C(=O)Nc3c(C)cccc3C)CC2=O)c1 (stereo unspecified),-10.1%,–
COc1cc(OC)cc(C(=O)Nc2nnc(SCC(=O)NCC3CCCO3)s2)c1 (stereo unspecified),4%,–
Cc1cc(Cl)ccc1OCCCC(=O)NCc1ccccn1,16.2%,–
O=C(NNS(=O)(=O)c1ccc([N+](=O)[O-])cc1)C1CCCCC1,-7.5%,–
Cc1cccc(NC(=S)NCCN(C2CCCCC2)C2CCCC2)c1,–,8.91 µM (active)
COC(=O)c1ccc(C(=O)NC2CC(C)(C)Cc3c2cnn3-c2ccc(F)cc2)nc1 (stereo unspecified),27.3%,–
O=C(/C=C/c1ccco1)Nc1cccc(-c2nc3ccccc3[nH]2)c1,23.4%,–
Cc1cnc(NC(=O)CSc2c(Cl)cccc2Cl)s1,-37.1%,–
Cc1noc(C)c1COC(=O)COc1ccc(-c2ccccc2)cc1,-18.9%,–
COc1ccc(S(=O)(=O)NNC(=O)Nc2ccc(C)cc2)c(OC)c1,-9.69%,–
O=c1ccc2cc(S(=O)(=O)NCCCc3ccccc3)ccc2[nH]1,-6.85%,–
O=C(CCCCCn1c(=S)[nH]c2ccsc2c1=O)NC1CCCCC1,–,11.2 µM (active)
COC(=O)c1sccc1NC(=S)Nc1ccc(C)cc1,11.9%,–
O=C(N/N=C/c1ccccn1)c1cccc(NC(=O)c2ccc(Cl)cc2)c1,-27.8%,–
O=C1CN(C(=O)c2ccccc2F)C(c2ccc(F)cc2)c2cc(F)ccc2N1 (stereo unspecified),24.6%,–
C=CCn1cnc2scc(-c3ccccc3)c2c1=O,16%,–
O=C(O)/C=C/c1ccc2c(c1)OCCO2,-3.92%,–
CCNc1ncc2ncc(=O)n(Cc3cccc(OC)c3)c2n1,–,12.6 µM (active)
COc1cccc(NC(=S)N(CCc2c(C)[nH]c3ccccc23)Cc2ccco2)c1,–,11.2 µM (active)
Cc1ccc(/C=C2/SC(=S)N(CCC(=O)NCCCN3CCOCC3)C2=O)cc1,28.6%,–

SMILES,"activity change, negative = inhibition",Potency
Cc1cc(C(=O)N/N=C/c2ccccc2[N+](=O)[O-])c(C)o1,14.4%,–
CC(NC(=O)c1ccc(Cl)cc1)C(=O)N1CCCCC1 (stereo unspecified),-4.9%,–
Cn1c(Cc2cccs2)nnc1SCC(=O)Nc1ccccc1,1.98%,–
N=c1c2c(-c3ccccc3)c(-c3ccccc3)oc2ncn1Cc1ccco1,22.8%,–
CCOC(=O)c1c(NC(=O)C(C)Sc2c[nH]c3ccccc23)sc2c1CCC2 (stereo unspecified),22.1%,–
CCN(CC(=O)Nc1ccc2c(c1)OCO2)S(=O)(=O)c1ccccc1,4.13%,–
CCCOc1ccc(-c2c(C(=O)N/N=C/c3ccco3)nnn2-c2nonc2N)cc1,–,11.2 µM (active)
COc1cc(/C=N/NC(=O)c2cccnc2)ccc1OC(=O)c1cccc(Br)c1,–,11.2 µM (active)
O=S(=O)(c1ccc(F)cc1)N1CCN=C1SCc1cccc(F)c1,0.749%,–
COc1ccccc1NC(=O)c1ccc2nc(N3C(=O)CCC3=O)sc2c1,-0.921%,–
C/C(=N\NC(=S)NCc1ccccc1)c1ccc(Cl)cc1,–,3.55 µM (active)
Cc1cccc(C(=O)NC(=S)N2CCN(c3ccc([N+](=O)[O-])cc3)CC2)c1,–,0.447 µM (active)
CC(=O)c1ccc(OC(=O)N2CCOCC2)cc1,-0.265% [at 1.91 µM],–
N#CC1=C(SCc2ccccc2)NC(=O)C(C#N)C12CCCC2 (stereo unspecified),26.7% [at 0.365 µM],–
O=C1COc2ccc(S(=O)(=O)Nc3ccc(OC(F)(F)F)cc3)cc2N1,-17.3%,–
C/C(=N\Nc1nc(Nc2ccccc2)nc(N2CCOCC2)n1)c1cccs1,–,14.1 µM (active)
COc1ccc(CNC(=O)Cc2ccc(-c3ccccc3)cc2)cc1OC,42.9%,–
Cc1cc(C(=O)N/N=C/c2ccc(N3CCOCC3)cc2)c(C)o1,1.46%,–
Cc1ccccc1-c1n[nH]c(=S)n1C,–,2.82 µM (active)
CCC1C(=O)NCCN1C(=O)c1ccc2nc(Cc3ccc(OC)cc3)oc2c1 (stereo unspecified),19.5%,–
COc1ccc2nc(Nc3nc4cc5c(cc4s3)OCCO5)sc2c1,–,12.6 µM (active)
Cc1ccc(C(=O)N2CCC(n3nccc3NC(=O)Nc3cccc(F)c3)CC2)cn1,-6.76%,–

SMILES,"activity change, negative = inhibition",Potency
O=C(Cc1cccs1)Nc1nnc(C2CC2)s1,17.9%,–
O=C(CCCN1C(=O)/C(=C/c2ccccc2)SC1=S)Nc1ccc(O)cc1,–,3.98 µM (active)
O=C(c1ccco1)N1CCN(C(=O)c2cc(-c3ccccc3F)no2)CC1,28.9%,–
CC(=O)C1(C)N(O)C(C)(C)C(c2cccs2)=[N+]1[O-] (stereo unspecified),–,4.47 µM (active)
CCOc1ccc(CC(=O)NC2CCN(Cc3ccccc3)CC2)cc1,11.1% [at 1.91 µM],–
Cc1nn(C)cc1C(=O)Nc1ccccc1Br,23.8%,–
CC(=O)Oc1ccc(-c2cccc(C(=O)N3CCCCC3)c2)cc1,25.1%,–
O=c1[nH]c(-c2cccs2)nc2ccccc12,33.6%,–
CC(=O)Nc1ccc(NC(=O)CN2C(=O)COc3ccc(S(=O)(=O)N4CCCCC4)cc32)cc1,-1.03%,–
COc1ccc(C(CNC(=O)COc2ccccc2OC)N2CCCCC2)cc1 (stereo unspecified),-9.48%,–
Cc1ccc(OCCCC(=O)Nc2ccc(N3CCOCC3)cc2)cc1,-7.03%,–
CCC(O)CNc1nc(-n2nc(C)cc2C)nc2sc3c(c12)CC(C)(C)OC3 (stereo unspecified),–,1.58 µM (active)
COc1ccc(C(CNCC(=O)Nc2ccccc2F)N(C)C)cc1 (stereo unspecified),-0.678%,–
CN1CCN(NC(=O)Nc2ccc(Br)cc2)CC1,16.6%,–
Cc1cccc[n+]1CC(=O)c1ccccc1,-7.06%,–
CCOc1ccc(-n2c(SCC(=O)Nc3ccc(OC)cc3)nc3sc4c(c3c2=O)CCN(C)C4)cc1,11.9%,–
COc1ccc(-c2c3c(=O)n(C)c(=O)n(C)c3cn2-c2cccc(OC)c2)cc1,44.8%,–
CC1CCN(c2ccc(C(=O)Nc3nnc(C4CC4)s3)cc2[N+](=O)[O-])CC1,-38.9%,–
